PubChem BioAssay (NCATS)
Records with an inconclusive call do not appear. Calls of active or inactive are those of the source. Calls come from the whole dose curve; as a rule, active = well fitted cell-killing curve with a large enough effect; inconclusive = small, poorly fitted or top-dose-only effect, or effect the other way; inactive = no such curve, though single readings can be large or run the other way.

Test: Viability qHTS for spleen associated tyrosine kinase inhibitor (SYKi) drug resistant MV4-11 cells (AID 1963824); note: nearly all actives have a fitted effect of over 35% in size
Conditions: SYKi-resistant MV4-11 viability, CellTiter-Glo, 72 h; series mostly up to 45 µM; viability, % of control: at the top concentration
Outline: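 SYK inhibitor-resistant MV4-11 AML cells, 500 per well, added to predispensed compounds and incubated 72 hr at 37 C, 5% CO2. Viability measured by CellTiter-Glo luminescence after 10 min at room temperature.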
Potency is the fitted concentration of half-maximal effect.

| Structure (SMILES) | Potency | viability, % of control |
| --- | --- | --- |
| COC(=O)c1ccc2c(c1)[nH]c1ncnc(NCCCN3CCCCC3)c12 | 9.2 µM (active) | – |
| C=C[C@@](C)(O)CC/C=C(\C)C(=O)O[C@@H]1[C@@H]2O[C@]2(C)[C@H]2[C@H](O[C@@H]3O[C@H](CO)[C@@H](O)[C@H](O)[C@H]3O)OC=C[C@@]12O | – | 109% [at 17.3 µM] (inactive) |
| CNC(C)C(=O)NC(C(=O)N1CCCC1c1nc(C(=O)c2ccc(F)cc2)cs1)C1CCCCC1 (stereo not given) | 2.59 µM (active) | – |
| O=C(O)/C=C/c1cc2c(cc1O[C@@H]1O[C@H](CO)[C@@H](O)[C@H](O)[C@H]1O)OCO2 | – | 69.4% (inactive) |
| COc1cccc(CNC(=O)Nc2nc(-c3ccncc3)cs2)c1 | 18.4 µM (active) | – |
| C=C1C(OC2OCC(O)C(O)C2O)CC2C(C)(C)C(O)CCC2(C)C1CC/C(C)=C\CO (stereo not given) | 7.09 µM (active) | – |
| Cc1cncc2cccc(S(=O)(=O)N3CCCNC[C@@H]3C)c12 | 9.2 µM (active) | – |
| CCCNCCOc1ccc(NC(=O)c2c[nH]c3c2C(=O)CCC3)cc1F | 2.91 µM (active) | – |
| CN(C)c1ccc(Nc2c3ccc(NC(=O)CCN4CCCC4)cc3nc3cc(NC(=O)CCN4CCCC4)ccc23)cc1 | 4.11 µM (active) | – |
| Cc1ccc(NS(=O)(=O)c2cc3c(cc2N[C@@H](C)CO)NC(=O)CC3)cc1Cl | 11.6 µM (active) | – |
| C/C=C(\C)C(=O)OC[C@H]1O[C@H](O[C@H]2O[C@H](CO)[C@@H](OC(=O)/C(C)=C/C)[C@H](O)[C@H]2O[C@@H]2O[C@H](CO)[C@@H](O)[C@H](O)[C@H]2O)[C@H](O[C@@H]2O[C@H](CO)[C@@H](O)[C@H](O)[C@H]2O)[C@@H](O)[C@@H]1O | – | 92.1% [at 9.25 µM] (inactive) |
| COc1c2c(c(C)c3c1C(=O)OC3)OC1(C)CC(O)C34OC(OC)(CC(O)C3(C)C1C2)OC4(C)C (stereo not given) | 10 µM (active) | – |
| C=C[C@@]1(C)CCC2=C([C@H]1OC(C)=O)[C@H](OC(C)=O)CC1[C@](C)(C(=O)OC)CC[C@H](OC(C)=O)[C@]21C (stereo not given in full) | – | 67.8% [at 17.3 µM] (inactive) |
| COc1cc(N(C)CCN(C)C)c(N)cc1Nc1nccc(-c2cn(C)c3ccccc23)n1 | 10.3 µM (active) | – |
| COc1cc(O)c(C(=O)CCc2ccc(O)cc2)c(O[C@@H]2O[C@H](CO)[C@@H](O)[C@H](O)[C@H]2O)c1 | 11.2 µM (active) | – |
| CO[C@H]1C[C@@H]2CC[C@@H](C)[C@@](O)(O2)C(=O)C(=O)N2CCCC[C@H]2C(=O)O[C@H]([C@H](C)C[C@@H]2CC[C@@H](OP(C)(C)=O)[C@H](OC)C2)CC(=O)[C@H](C)/C=C(\C)[C@@H](O)[C@@H](OC)C(=O)[C@H](C)C[C@H](C)/C=C/C=C/C=C/1C | 3.72 µM (active) | – |
| CC(=O)NC(C(=O)O[C@H]1CCC(C)(C)[C@@H]2CC=C3C(=O)OCC3(O)[C@@]12C)C(C)C (stereo not given in full) | 3.6 µM (active) | – |
| COc1ccc2nc3ccc(OC)cc3c(SCCCN)c2c1 | 2.31 µM (active) | – |
| CNC(=S)NS(=O)(=O)c1cc(CCNC(=O)c2cc(Cl)ccc2OC)ccc1OC | – | 83.2% (inactive) |
| COc1cccc2c1CCC[C@H]2CN(C)CCc1ccc2ccoc2c1 | 23.1 µM (active) | – |

| Structure (SMILES) | Potency | viability, % of control |
| --- | --- | --- |
| COc1c2c(c(C)c3c1C(=O)OC3)OC1(C)CC(O)C34OC(OC)(CC(OC(C)=O)C3(C)C1C2)OC4(C)C (stereo not given) | – | 79.2% [at 17.3 µM] (inactive) |
| Nc1nc2c(ncn2[C@@H]2O[C@H](CO)[C@@H](O)[C@H]2O)c(=O)[nH]1 | – | 69.5% (inactive) |
| C/C=C1\[C@H](O[C@@H]2O[C@H](CO)[C@@H](O)[C@H](O)[C@H]2O)OC=C(C(=O)OC)[C@H]1CC(=O)O | – | 62.2% [at 17.3 µM] (inactive) |
| CC(Cc1cccc(C(F)(F)F)c1)NCCOC(=O)c1ccccc1 (stereo not given) | – | 85.5% (inactive) |
| CC1OC(O[C@H]2[C@@H](O)C[C@@]3(C)C([C@H](O)C[C@]4(C)C3CC=C3C5CC(C)(C)CC[C@]5(C(=O)OC5OC(CO)C(O)C(O)C5OC5OCC(OC6OCC(OC7OCC(O)C(O)C7O)C(O)C6O)C(OC6OCC(O)(CO)C6O)C5O)CC[C@]34C)[C@]2(C)CO)C(O)C(O)C1O (stereo not given in full) | – | 97% [at 9.25 µM] (inactive) |
| NCCCNc1ccc(Nc2nccc(Nc3cc(C4CC4)[nH]n3)n2)cc1 | 0.164 µM (active) | – |
| CCOC(=O)c1cc2ccc(O)cc2oc1=O | 14.6 µM (active) | – |
| O=C(/C=C/c1ccc(O)c(O)c1)OC[C@H]1O[C@@H](OC2CCCCC2O)[C@H](O)[C@@H](O)[C@@H]1O (stereo not given in full) | – | 107% [at 17.3 µM] (inactive) |
| O=C(O)c1ccc(O)c2ncc(N3CCCN(CCc4cccc5ccccc45)CC3)cc12 | 10.3 µM (active) | – |
| CN(C)c1nc(NC2CCC(NCCc3ccc(Br)cc3OC(F)(F)F)CC2)nc2ccccc12 (stereo not given) | 0.651 µM (active) | – |
| CNC(=O)c1ccc(-c2cnc3cnc(C(=O)N(C)c4ccc(Cl)cc4)cn23)cc1 | 18.4 µM (active) | – |
| CO[C@@H]1[C@]2(O)C(=O)N3/C=C\C(C)(C)c4[nH]c5ccccc5c4/C=C\3C(=O)N2[C@]23[C@H](CO)C(C)(C)N2c2ccccc2[C@]13O | – | 84.1% [at 17.3 µM] (inactive) |
| COc1cnc(-c2ccc(Cn3c(CC(C)(C)C(=O)O)c(SC(C)(C)C)c4cc(OC[C@@H]5Cc6ccccc6N5C(C)=O)ccc43)cc2)nc1 | 12.8 µM (active) | – |
| C[C@@H]1O[C@@H](O[C@H]2CC[C@@]3(C)C(CC[C@]4(C)C3CC=C3[C@@H]5CC(C)(C)CC[C@]5(C(=O)O[C@@H]5O[C@H](CO)[C@@H](O)[C@H](O)[C@H]5O)CC[C@]34C)[C@]2(C)CO)[C@H](O)[C@H](O[C@@H]2O[C@H](CO)[C@@H](O)[C@H](O)[C@H]2O)[C@H]1O (stereo not given in full) | 3.9 µM (active) | – |
| CC(C)c1ccc(NC(=O)C(c2ccccc2)N(C)C(=O)Cc2c[nH]c3ccccc23)cc1 (stereo not given) | 18.4 µM (active) | – |
| COc1cc(N2CCC(N3CCN(C)CC3)CC2)ccc1Nc1ncc(Cl)c(-c2c[nH]c3ccccc23)n1 | 0.0116 µM (active) | – |
| C[C@@H]1O[C@@H](O[C@H]2[C@@H]3C=CO[C@@H](O[C@@H]4O[C@H](CO)[C@@H](O)[C@H](O)[C@H]4O)[C@@H]3[C@@]3(CO)O[C@@H]23)[C@H](O)[C@H](OC(=O)/C=C/c2ccccc2)[C@H]1O | 6.11 µM (active) | – |
| Cc1nc(Nc2n[nH]c3c2CN(C(=O)NC(CN(C)C)c2ccccc2)C3(C)C)c2sccc2n1 (stereo not given) | 0.0164 µM (active) | – |
| CCOc1ccc(S(=O)(=O)N2CCCCCC2)c2ccccc12 | 20.6 µM (active) | – |
| CC[C@H]1OC(=O)[C@H](C)[C@@H](O[C@H]2C[C@@](C)(OC)[C@@H](O)[C@H](C)O2)[C@H](C)[C@@H](O[C@@H]2O[C@H](C)C[C@H](N(C)C)[C@H]2O)[C@@](C)(O)C[C@@H](C)[C@@H]2N[C@@H](COCCOC)OC([C@H]2C)[C@]1(C)O | – | 83.2% (inactive) |
